From article PMC13494018
A number with no mark means an inactive call. The rule behind the calls is not given here.

B1: d1r11_design_ppi_712_dldesign_0_cycle0_af2pred (protein)
chain: MTPEEKAARLAAAADAYIKMAKAALAAGKLEEAKEFAEAALKAAKEAEKLDPELGAKKAAEAKAVKAEIDAA
B2: d1r12_design_ppi_293_dldesign_0_cycle1_af2pred (protein)
chain: AAAAEAARKAALAAAADAHAAGAQAALRAARQAAERGDPEAARTFMDLALTSAQQARDLYDEAGFPEKGKAVYEATRAAVAEVEALL
B3: d1r11_design_ppi_712_dldesign_0_cycle1_af2pred (protein)
chain: MTPAQQAAQLANQANSYITMAKAALAAGDLETAKEFAELAIEYATQAQKLDPALGTAVKAEAEAVLAQVNAA
B4: d1r12_design_ppi_352_dldesign_0_cycle0_af2pred (protein)
chain: SRARANYAQLVAESAEGGAKAAEAKAKAAKAAGDEATAKKYEEAAELYREGAALAKAGDIAGAVAKINEAAALLAA
B5: d1r12_design_ppi_474_dldesign_0_cycle0_af2pred (protein)
chain: KEELKKEIKKLAKKAKEHAEEAKRTAGDLGAMARHTTEAAAAAEKAQALAAKSGDEEAKKLAKEAKEAAAEATEHLVEAARAAA
B6: d1r12_design_ppi_352_dldesign_0_cycle1_af2pred (protein)
chain: SAARARYAALVAESAEVGAATYDAAAKAAEAAGDAATAAKYKEAAALYKAGADAAKAGDIAAAVAKINAAAALVAA
B7: d1r11_design_ppi_627_dldesign_0_cycle1_af2pred (protein)
chain: AEEVAARAAELTRTVHHGSPEEATAAARELTALVAAASPEAAAAGRRAIAETNKALLAETAAARAAAAAAAAAAAAAAAAAAA
B8: d1r12_design_ppi_675_dldesign_0_cycle0_af2pred (protein)
chain: DEARRAGALAFAEQLRASFAATRAAAAALPRASAAAALAGIAASAKQLGAVVPEAAELAAEAAAAAAAVAA
B9: d1r12_design_ppi_822_dldesign_0_cycle1_af2pred (protein)
chain: AAAARAAEAAALAAAVTAAAAAVAAAVAAGTPDEGRAAARAFGRAALGAAARLPEVAPAVDAAADVVSDAYVAAVAAR
B10: d1r12_design_ppi_102_dldesign_0_cycle0_af2pred (protein)
chain: AAAEAAARLAEAEALLAKAKEHAKKAKEAAKAGDLAAANQHATAASAAALAIKELGAPADIQAAADAAVAEAMDAVVAAAKAR
B11: d1r12_design_ppi_408_dldesign_0_cycle0_af2pred (protein)
chain: SLELAEAAHAAGRAAAADPARAAEAGALLKDMIAYALAASAAYREAEALRAAGGDQAAIDAAEAEAKAYEAKSKEKAAELKALAAAAA
B12: d1r11_design_ppi_369_dldesign_0_cycle0_af2pred (protein)
chain: MQERLDAYNAEAGAALEAAAASTDGARRLALMRKAAGLGLAAAGYAAGPEAGEAAEKQAEARFAAADAALA
B13: d1r11_design_ppi_460_dldesign_0_cycle1_af2pred (protein)
chain: AAEEALKRAEELAKEVIELAEKVPEAAALGKKVREALEAARHGAESLMRAAARSTPEAAAVMNESAIAMNEAAIKLAEELRKEIEKIA
B14: d1r11_design_ppi_865_dldesign_0_cycle0_af2pred (protein)
chain: DAELKAQAAKIAKEAIEKAKKAKDKNEVWRYASQGLAQLTRIAAAGSPEVKAFAAEQAKKLTEEAEKIVAAL
B15: d1r11_design_ppi_982_dldesign_0_cycle1_af2pred (protein)
chain: AAAARAQAAQVVADSARAAAKEAEAKAKEAEAKDPAYGKELKANAEKLKAAAEAAEADPAALPEAVKTLIEQTSNMRALEAKLAA
B16: d1r12_design_ppi_408_dldesign_0_cycle1_af2pred (protein)
chain: MEALAQAGHAANQAAAADPAQAPRAAALLREMIAHARAASAAWLEAQALEAAGGDPAAVAAARAAAAEHQAKAEALAAELKALAEAAA
B17: d1r12_design_ppi_153_dldesign_0_cycle1_af2pred (protein)
chain: AAAHEAFVAEVTAVADAAADAASAAWLAGQTAGPEWRAVADRLVALAREALRAAADPARAPEARRAAAEAAALAAEAAALVAAA
B18: d1r12_design_ppi_387_dldesign_0_cycle1_af2pred (protein)
chain: MEAARAAFERRKAALEADRAEAEALLADPATAAEGRALLAALAVRAKAYGKLFAAHDPELGAELTALGEEAAALA
B19: d1r12_design_ppi_87_dldesign_0_cycle1_af2pred (protein)
chain: GAALEEAERLMEEAEAALAQAEATGDQRLLGAAMAAAERAVELATREASPEEAAEVERRAAELFARAAEVSQRIAAALLARAAAQA

Target: CD276, Q5ZPR3
Sequence (Q5ZPR3 whole entry): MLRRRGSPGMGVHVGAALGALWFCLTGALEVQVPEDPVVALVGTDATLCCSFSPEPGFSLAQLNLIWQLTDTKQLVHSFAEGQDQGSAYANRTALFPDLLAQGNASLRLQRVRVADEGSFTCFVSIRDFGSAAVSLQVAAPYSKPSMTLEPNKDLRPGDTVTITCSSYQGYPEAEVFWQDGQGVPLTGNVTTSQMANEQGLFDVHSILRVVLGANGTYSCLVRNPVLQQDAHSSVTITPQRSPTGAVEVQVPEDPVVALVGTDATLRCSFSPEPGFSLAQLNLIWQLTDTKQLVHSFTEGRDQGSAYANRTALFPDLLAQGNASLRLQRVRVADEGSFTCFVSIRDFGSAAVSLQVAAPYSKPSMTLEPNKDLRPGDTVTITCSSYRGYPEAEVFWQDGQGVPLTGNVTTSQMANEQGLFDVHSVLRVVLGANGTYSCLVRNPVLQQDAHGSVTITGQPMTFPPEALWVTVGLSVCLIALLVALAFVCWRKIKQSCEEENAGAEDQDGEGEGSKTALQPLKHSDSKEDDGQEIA

Binder | binding in a display sort
B1 | not found
B2 | not found
B3 | not found
B4 | not found
B5 | not found
B6 | not found
B7 | not found
B8 | not found
B9 | not found
B10 | not found
B11 | not found
B12 | not found
B13 | not found
B14 | not found
B15 | not found
B16 | not found
B17 | not found
B18 | not found
B19 | not found
